In PubChem BioAssay (NCI) one finds growth data, which are given here for 17 compounds.

Common to all, as to test: NCI-60 one-dose screen, 48 h (100 = growth as untreated, 0 = no growth, -100 = all killed)
The test system of test [1] is NCI-H23 lung. The conditions noted are these: 10 µM unless noted.
For test [2], the system named is NCI-H322M lung. Conditions: 10 µM unless noted.
Test [3] relates to HOP-62 NSCLC. The conditions noted are these: 10 µM unless noted.
Test [4] has as its system NCI-H460 lung. Conditions: 10 µM unless noted.
The test system of test [5] is NCI-H522 lung. The conditions noted are these: 10 µM.
The test system of test [6] is A549/ATCC NSCLC. Conditions: 10 µM unless noted.
In test [7] the test system is 786-0 renal. The conditions noted are these: 10 µM unless noted.
Test [8] has as its system COLO 205 colon. The conditions noted are these: 10 µM unless noted.

Structures are written as SMILES. The panel holds about 83,000 compounds, 20% with a hit somewhere; the sample as a whole holds those more often.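 For each line, cells grew in 96-well plates with the test compound present at a single concentration for 48 hours.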 Unmarked numbers belong to inactive results. Calls of active or inactive are those of the source. The calls were made as follows: active = growth percent below 10; inactive = the rest.

With `NC(=O)c1nc2c([nH]c1=O)CCCC2`, the growth in test [1] was 104%; in test [2] it was 120%; in test [3] it was 94.7%; in test [4], 115%; in test [5], 91.6%; in test [6], 103%. In addition, the growth in test [7] was 106%; in test [8], 101%.
Regarding `O=C(NCc1ccco1)C1CCN(S(=O)(=O)c2ccc(Cl)cc2)CC1`, the growth in test [1] is 77.9%; in test [2] it was 108%; in test [3] it was 92.6%; in test [4], 63.1%; in test [5], 68.7%; in test [6], 74.9%. Besides, the results for the growth in test [7] and in test [8] were 82.9% and 101%, respectively.
Take `Fc1ccccc1Nc1ccc2nnc(-c3ccncc3)n2n1`: the growth in test [1] is 93.1%; in test [2], 104%; in test [3] it was 106%; in test [4], 103%; in test [5] it was -74.5% (active); in test [6] it was 103%. Moreover, the growth in test [7] was 101%; in test [8] it was 106%.
On to `Cc1ccc(-c2nnc(COc3ccc(-c4nnc(N)s4)cc3)o2)cc1`, for which the growth in test [1] was 79.4%; in test [2], 95.9%; in test [3] it was 113%; in test [4], 93%; in test [5], 73.9%; in test [6], 105%. The growth in test [7] is 96.9%; in test [8] it was 92.8%.
For `CCOC(=O)c1c(-c2cc(OC)c(OC)c(OC)c2)csc1N`, the growth in test [1] was 92.9%; in test [2], 99.4%; in test [3] it was 80%; in test [4] it was 104%; in test [5], 79.6%; in test [6] it was 96.9%. Also, the growth in test [7] was 112%; in test [8], 90.7%.
Regarding `COC(=O)[C@H]1CCCN1C(=O)[C@H]1CCCN1C(=O)[C@@H](Cc1c[nH]c2ccccc12)NC(=S)Nc1cc(C(F)(F)F)cc(C(F)(F)F)c1`, the growth in test [1] was 69.2%; in test [2] it was 32.8%; in test [3] it was 78.6%; in test [4], 18.6%; in test [5], 85.7%; in test [6], 31%. The growth in test [7] was 62.5%; in test [8], 38.4%.
Consider `Cc1c(NCC(=O)Nc2nc3ccccc3[nH]2)c(=O)n(-c2ccccc2)n1C`, for which the growth was 94.9% in test [1]; 105% in test [2]; 107% in test [3]; 99.6% in test [4]; 100% in test [5]; 97% in test [6]. Further, the growth in test [7] was 104%; in test [8], 110%.
Regarding `CCOC(=O)c1c(Cl)c2c(n1Cc1cc(OC)cc(OC)c1)-c1oncc1CCC2`, the growth is 44.1% in test [1]; 55.7% in test [2]; 39.7% in test [3]; 12.8% in test [4]; 28.9% in test [5]; 28.1% in test [6]. The figures for the growth in test [7] and in test [8] were 43% and -51.8% (active), respectively.
As to `O=C1C(N2CCOCC2)=Cc2cccc3cccc1c23`, the growth in test [1] was 100%; in test [2], 111%; in test [3], 89%; in test [4] it was 93.2%; in test [5] it was 89.4%; in test [6], 88.5%. For the same compound, the growth in test [7] is 103%; in test [8], 93.7%.
With `O=C(Nc1ccccc1)Oc1cccc2cccnc12`, the growth was 87.1% in test [1]; 138% in test [2]; 99.6% in test [3]; 74.8% in test [4]; -4.77% (active) in test [5]; 93.3% in test [6]. The results for the growth in test [7] and in test [8] were 99.9% and 72.1%, respectively.
In the case of `COc1cccc(C2CC(=O)Nc3cc4c(cc32)CCC4)c1OC` (stereo unspecified), the growth in test [1] is 59%; in test [2], 68%; in test [3] it was 60.5%; in test [4], 61.8%; in test [5], 60.9%; in test [6], 47.8%. For the same compound, the growth was 79.6% in test [7] and 50% in test [8].
Regarding `COc1ccc(C2SC(C)C(=O)N2CCc2cccs2)cc1OC` (stereo unspecified), the growth in test [1] was 76.4%; in test [2], 91.7%; in test [3], 94.5%; in test [4], 90.3%; in test [5], 66.2%; in test [6] it was 80.6%. Further, the figures for the growth in test [7] and in test [8] were 92% and 93.9%, respectively.
For the compound `CCOC(=O)c1sc(NC(=O)CN2CCC(Cc3ccccc3)CC2)nc1C`, the growth was 96.2% in test [1]; 90.4% in test [2]; 102% in test [3]; 101% in test [4]; 92.9% in test [5]; 104% in test [6]. Also, the growth is 96.9% in test [7] and 97.1% in test [8].
On to `Nc1nc(N)c(C=Nc2ccc(Br)cc2)c(Nc2ccc(Br)cc2)n1`, for which the growth in test [1] was 97.9%; in test [2], 72.9%; in test [3], 98.9%; in test [4], 95.9%; in test [5], 86.4%; in test [6], 77.2%. Further, the growth in test [7] is 92.9%; in test [8], 117%.
With `CCN1C(=O)C2(Nc3ccccc3S2)c2cc(C)ccc21` (stereo unspecified), the growth in test [1] was 111%; in test [2], 96.2%; in test [3] it was 89.7%; in test [4], 109%; in test [5], 86.8%; in test [6], 95.7%. The growth in test [7] was 113%; in test [8], 97%.
On to `COc1cc(CNCCN2C(=O)c3ccc4c5c(ccc(c35)C2=O)C(=O)N(CCNCc2cc(OC)c(OC)c(OC)c2)C4=O)cc(OC)c1OC`, for which the growth in test [1] is -89.3% (active); in test [2], -68.3% (active); in test [3], -78% (active); in test [4], -81.7% (active); in test [5] it was -60.3% (active); in test [6], -76.5% (active). Moreover, the growth in test [7] was -93.6% (active); in test [8], -72% (active).
With `CN1CCC(OC2c3ccccc3CCc3ccccc32)CC1`, the growth in test [1] was 94.6%; in test [2] it was 92.8%; in test [3] it was 93.8%; in test [4], 106%; in test [5] it was 96.7%; in test [6] it was 96.2%. The growth is 103% in test [7] and 99.1% in test [8].
